Values joined by “and” are separate entries in the source; they are usually repeats but may differ in a detail not shown here. Identical values can stand only once. About 2,600 (1.2%) of roughly 220,000 compounds were called active. Many of the other results were omitted from the sample, so actives are more common in it than they were. Values without a mark were called inactive.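 How the source made its calls: active means activation above the mean of all tested compounds plus 3 SD, set per screening run (cut at about 8.8% in these data); inactive means the rest.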

This assay deals with Wee1-like protein kinase (Homo sapiens) (UniProt P30291). Briefly: compounds stabilizing Wee1-luciferase fusion – cell-based, HeLa, Wee1K328M-luciferase, luminescence, primary screen (AID 1321).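 Further: cells exposed to compound for 20 h before luminescence read; 0% = DMSO alone and 100% = MG132 at 30 µM.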 The following applies: HeLa Luc-Wee1K328M stability, at 5 µM, active compounds read high, 100% = proteasome inhibitor MG132 effect.
Regarding `COc1ccccc1N1CCN(c2ccc([N+](=O)[O-])nc2)CC1`, the reporter increase is 12.9% (active).

For `CCOC(=O)c1c(/N=C/C2C(=O)CC(C)(C)CC2=O)sc(C)c1C`, the reporter increase was 12.6% (active).

Take `COc1ccc(-c2ccc(OC(=O)NC3CCS(=O)(=O)C3)cc2)cc1` (stereo unspecified): the reporter increase is 9.29% (active).

Turning to `Cc1ccsc1/C=N/Nc1ccc(Cl)nn1`, the reporter increase was 1.78%.

`O=C(CCl)Nc1cccc(CP(=O)(c2ccccc2)c2ccccc2)c1`: the reporter increase is 1.71%.

Take `CCOc1cc(NC(=O)c2ccccn2)c(OCC)cc1NC(=O)c1ccc(OC)cc1`: the reporter increase was -0.73%.

For `CN1CCc2nc(SC(C(=O)O)c3ccccc3)c(C#N)c(-c3cccs3)c2C1` (stereo unspecified), the reporter increase was -1.79%.

For the compound `O=C(CNCc1ccc(F)cc1)Nc1ccccc1-c1ccccc1`, the reporter increase was 11.8% (active).

With `CCOC(=O)C1CCN(C(=O)C2CCN(S(=O)(=O)c3c(C)noc3C)CC2)CC1`, the reporter increase is -0.61%.

Regarding `Cc1cccc(N(C)C(=O)c2cc3c(=O)[nH]c4ccc(C)cc4c3s2)c1`, the reporter increase is 0.97%.

With `Nc1nnc(SCn2nnc3ccccc3c2=O)s1`, the reporter increase was -0.04%.

As for `CN(C)N=Nc1ccc2nc[nH]c2c1`, the reporter increase was 2.5%.

As for `O=S(=O)(/N=C(/Nc1ccccn1)c1ccccc1)c1ccc(Cl)cc1`, the reporter increase was -2.13%.

In the case of `O=C(O)Cc1sc(-c2ccc(C(=O)O)cc2)nc1-c1ccccc1`, the reporter increase was 2%.

For the compound `CCOc1ccc(OCC)c(NC(=O)C2CCN(S(=O)(=O)c3c(C)noc3C)CC2)c1`, the reporter increase was 11.6% (active).

Consider `COC(=O)/C=C(\Oc1ccccc1)C1(O)CCCCC1`, for which the reporter increase is -1.22%.

`C/C(CC(C)C)=N\Oc1nc(C)cc(C)n1`: the reporter increase was -1.74%.

As to `Cn1nc(C(F)(F)F)cc1C(=O)O`, the reporter increase was -1.44%.

As to `CC(C)(C)C(=O)Cn1c(NCCO)nc2ccccc21`, the reporter increase is -0.8%.

As for `c1ccc(CN=C2Nc3ccccc3CS2)nc1`, the reporter increase was 10.7% (active).

Consider `Cc1nn(-c2ccccc2)c(=O)c2noc(C)c12`, for which the reporter increase was 3.18%.

As for `Cc1ccc(Cl)c(OCC(=O)NN2CCN(C)CC2)c1`, the reporter increase was -4.89%.

On to `Cn1c(CSCC(=O)Nc2ccccc2)nnc1SCc1ccccc1`, for which the reporter increase is -1.68%.

For `Cc1ccccc1N1CCN(CCCOc2ccc3c(C)cc(=O)oc3c2)CC1`, the reporter increase is -1.06%.

As for `NC(=O)c1ccc(-c2csnn2)cc1`, the reporter increase is -2.32%.

On to `O=C(N/N=C/c1ccc(OCc2ccccc2)cc1)c1ccc(O)cc1`, for which the reporter increase is -1.31%.

In the case of `OCCC1CN(Cc2ccc(Oc3ncccn3)cc2)CCN1CCc1ccccc1` (stereo unspecified), the reporter increase is -0.52%.

With `S=C(NNC(=S)NC1CC2CCC1C2)NC1CC2C=CC1C2` (stereo unspecified), the reporter increase is -2.51%.

With `COc1ccc(CN(Cc2ccc(OC)cc2)C(=O)c2cccs2)cc1`, the reporter increase is 1.79%.

With `COc1ccccc1N1CCN(CCCCOc2ccc(F)cc2)CC1`, the reporter increase was 1.24%.

Take `O=C(CCc1ccccc1)NNc1ccc(F)cc1`: the reporter increase is 1.37%.

Consider `Cc1cc(=O)oc2cc(OCCC[n+]3ccccc3)ccc12`, for which the reporter increase was -1.76%.

With `CS(=O)(=O)c1sc(C(=O)NC(=S)Nc2ccc(OC(F)(F)F)cc2)c2c1C=CCC2`, the reporter increase was 3.21%.

As to `C/C(=N\Nc1cccc(C(=O)O)c1)c1ccc2c(c1)Nc1ccccc1S2`, the reporter increase was 2.58%.

`Cc1nnc(SCC(=O)N2CCc3ccccc32)n1-c1ccccc1`: the reporter increase was 4.42%.

As to `COc1ccc(CN2C(=O)CC(Cc3ccc(C)cc3)C2=O)cc1OC` (stereo unspecified), the reporter increase was 10.8% (active).

With `O=C(Nc1nc2ccc(S(=O)(=O)N3CCCC3)cc2s1)C1CCCO1` (stereo unspecified), the reporter increase is -1.26%.

Take `CN(C)S(=O)(=O)c1cccc(NC(=S)NCc2ccc3c(c2)OCO3)c1`: the reporter increase is 3.85%.

For the compound `O=C(Nc1cccnc1)c1cc([N+](=O)[O-])ccc1Cl`, the reporter increase is -1.81%.

For `COc1cc(C(F)(F)F)c(C(=O)N(C)c2ccc(Cl)cc2)cn1`, the reporter increase is -1.97%.

Take `COc1ccc(CCNS(=O)(=O)c2cccc3cccnc23)cc1OC`: the reporter increase was -3.35%.

For `Cc1ccccc1NC(=O)Nc1ccccc1N1CCCCC1`, the reporter increase was 2.91%.

For the compound `COc1ccc(CCn2c(NN=C3CCCC3)nc3c2c(=O)[nH]c(=O)n3C)cc1`, the reporter increase is -2.59%.

For `Fc1ccc(COc2ccc(-c3nnco3)cc2)cc1`, the reporter increase was 16.2% (active).

Regarding `CCOC(=O)c1nnn2c3ccccc3c(=O)n(C)c12`, the reporter increase is -0.3%.

Turning to `O=C(Cn1ncc(N2CCCC2)c(Br)c1=O)c1ccc(Cl)cc1`, the reporter increase is 9.08% (active).

As for `Cc1ccc(-c2nc(CS(=O)CC(=O)NC3CCCC3)c(C)o2)cc1` (stereo unspecified), the reporter increase is 2.35%.

For `C#CCNc1ccc(C(=O)OCC)cc1`, the reporter increase was -0.22%.

Turning to `Cc1nc(-c2nnc(SCC(=O)Nc3cc(C(F)(F)F)cc(C(F)(F)F)c3)n2C)cs1`, the reporter increase was 2.29%.

Take `Cc1ccc(Nc2nc(N)nc(CSc3nnc(C)s3)n2)cc1`: the reporter increase is 9.2% (active).

As for `COc1ccccc1OCc1nc2ccccc2s1`, the reporter increase is 10.1% (active).

Take `CCOC(=O)c1c(NC(=O)c2cccs2)sc(C)c1C`: the reporter increase is -0.63%.

Regarding `O=C(O)CCn1cc(/C=C/C(=O)c2ccc(Cl)cc2)c(-c2cccc(Br)c2)n1`, the reporter increase is -0.48%.

In the case of `Cc1ccc(NC(=O)/C(=C\c2ccccc2)NC(=O)c2ccco2)cc1`, the reporter increase is 2.36%.

Regarding `CC(C)S(=O)(=O)c1csc(NC(=O)Nc2ccc(Cl)cc2)c1Cl`, the reporter increase is 14.2% (active).

As for `CC(CNS(=O)(=O)c1ccc(Br)cc1)CN(C)C` (stereo unspecified), the reporter increase was -0.62%.

Consider `CCCC1CCC(=NNC(=S)NCCc2ccccc2)CC1` (stereo unspecified), for which the reporter increase is -0.9%.

On to `Cc1nc2cc(NC(=O)NC3CC3)ccc2n1C`, for which the reporter increase is 12.8% (active).

Regarding `C/C(=N\NC(=S)Nc1ccc(C)cc1)c1cc2ccccc2o1`, the reporter increase was 5.15%.

Consider `COc1c(C=O)c(CCN(C)C(=O)c2ccc(F)cc2)cc2c1OCO2`, for which the reporter increase was 0.06%.

For the compound `Cc1cc(C)cc(NC(=O)C2CCN(c3nc(C)cc(C)n3)CC2)c1`, the reporter increase was -2.65%.

Take `CN(C)S(=O)(=O)N1CCN(c2ccc([N+](=O)[O-])cc2)CC1`: the reporter increase is 6.3%.

Turning to `O=C(Cn1cnc2ccccc2c1=O)Nc1cccc(S(=O)(=O)N2CCCCC2)c1`, the reporter increase was -0.22%.

Turning to `COc1cccc(OCC(=O)Nc2ccccc2C(N)=O)c1`, the reporter increase was 0.36%.

`O=C(Nc1ccc2c(c1)OCCO2)c1ccoc1`: the reporter increase is 2.96%.

For `COc1ccc(NC(=O)CCN2C(=O)/C(=C/c3ccc4c(c3)OCO4)SC2=S)cc1`, the reporter increase is 0.36%.

Take `O=C(NCCCNCc1ccccc1)c1ccc(/C=N/O)nc1`: the reporter increase is 11.4% (active).

On to `O=C(NCc1ccccc1)c1ccc(CNc2c(N3CCCC3)c(=O)c2=O)cc1`, for which the reporter increase was -2.66%.

Regarding `O=C(NCCCN1CCCCCC1)c1ccc(N2CCCC2=O)cc1`, the reporter increase was 2.16%.

`CCOC(=O)C1CCN(C(=O)Nc2ccc(C)c(Cl)c2)CC1`: the reporter increase was 3.42%.

Consider `O=C(O)Cc1csc(-c2cccc(Oc3ccccc3)c2)n1`, for which the reporter increase is 3.33% and -2.75%.

For the compound `Cc1ccc(-c2noc(CN3CCN(Cc4ccccc4)CC3)n2)cc1`, the reporter increase is 0.1%.

As to `Cc1ccc(NC(=O)OCCNC(=O)c2ccncc2)cc1`, the reporter increase is 14.4% (active).

Turning to `CSCCC(Nc1nc2ccccc2s1)C(=O)O` (stereo unspecified), the reporter increase is 1.41%.

With `Cc1[nH]n(C)c(=O)c1N=Nc1ccc(S(C)(=O)=O)cc1`, the reporter increase is 1.89%.

For `CCOC(=O)c1c(C)oc2ccc(OCC(=O)N(CC)CC)cc12`, the reporter increase is -2.85%.

On to `O=C(c1ccco1)N(Cc1nc2ccccc2c(=O)[nH]1)C1CCCC1`, for which the reporter increase is -0.38%.

As to `COc1ccc(C(=O)NCC(=O)N/N=C/c2ccc([N+](=O)[O-])o2)cc1OC`, the reporter increase is -1.47%.

Turning to `CN(CC(=O)Nc1ccc(F)cc1)CC(=O)Nc1ccc(Cl)c(S(=O)(=O)N2CCOCC2)c1`, the reporter increase was -2.59%.

As for `COc1ccccc1Nc1nc(N)nc(CSC(=S)N2CCOCC2)n1`, the reporter increase was -0.95%.

Consider `Nc1nc(Nc2ccccc2)nc(NCCO)c1[N+](=O)[O-]`, for which the reporter increase was -3.26%.

In the case of `CCCOC(=O)c1cc2ccccc2oc1=O`, the reporter increase was -1.59%.

On to `CCN(CC)CCCN=Cc1c(O)n(-c2ccc(C)cc2)c(=O)c2ccccc12`, for which the reporter increase was 5.68%.

For `C/C(CC(=O)NC(C)c1ccccc1)=N\NC(N)=S` (stereo unspecified), the reporter increase was -1.77%.

On to `Cc1nnc(SCc2cc(=O)[nH]c(N3CCN(Cc4ccccc4)CC3)n2)s1`, for which the reporter increase was 0.09%.

For the compound `Cc1ccc(C(=O)N/N=C\c2cc(Br)c(Br)o2)cn1`, the reporter increase was 1.9%.

In the case of `COc1ccc(-n2c(=S)[nH]c3sc4c(c3c2=O)CCc2ccccc2-4)cc1`, the reporter increase is 8.88% (active).

In the case of `O=C(CCCl)Nc1ccc(S(=O)(=O)NCc2ccco2)cc1`, the reporter increase is 4.12%.

Turning to `CCN(CCCNC(=O)CCn1c(=O)[nH]c2ccsc2c1=O)c1ccccc1`, the reporter increase is 4.65%.

As to `CCN(CC)CCOc1ccc2c(c1)C(=NNC(=O)c1ccccn1)c1cc(OCCN(CC)CC)ccc1-2`, the reporter increase was 13% (active).

With `CC(=O)N(OCc1ccc(OC(C)C)c(Cl)c1)C(C)=O`, the reporter increase was 2.11%.

Take `COc1ccc(CCNC(=O)COC(=O)C2CCCCC2)cc1`: the reporter increase was -1.3%.

As to `OCCNc1nc2ccccc2n1-c1ncnc2sc3c(c12)CCC3`, the reporter increase is 13.6% (active).

As for `COC(=O)CC1=NN(c2nc(C)cc(C)n2)C(=O)C1`, the reporter increase was 15.3% (active).

For the compound `O=C(N/N=C/c1ccco1)c1ccc(NC(=O)C2CC2)cc1`, the reporter increase was 1.48%.

On to `COc1cc(OC)c(OC)cc1/C=N/Nc1ncnc2c1[nH]c1ccc(C)cc12`, for which the reporter increase was 0.2%.

Source of the values: PubChem BioAssay AID1321 (The Scripps Research Institute Molecular Screening Center, 2008).
